# Laboratory results from PubChem BioAssay AID651899 (Broad Institute, 2012).
# Results with a measured potency or affinity are listed apart. Unmarked numbers belong to inactive results. The rule behind the calls is not given here.
# Assay: HEK293 cell viability loss – plate reader, cherry-pick, cytotoxicity control, dose response (AID 651899);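 note: cells exposed to compound for 48 hours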
# Conditions: series mostly up to 26 µM; activity change, negative = cytotoxicity: at the top concentration
row,SMILES,"activity change, negative = cytotoxicity"
1,O=C(Nc1ccc2c(c1)[C@H]1C[C@@H](CC(=O)N3CCc4ccccc4C3)O[C@@H](CO)[C@H]1O2)c1cccnc1,-13.1% [at 12 µM]
2,O=C(C[n+]1cc(-c2ccc(Cl)cc2)n2c1CCC2)N1c2ccccc2Sc2ccccc21,-9.9%
3,O=C(c1ccc2c(c1)OCO2)N1CC[C@@H]2[C@H](CO)Nc3ccc(-c4ccc(F)cc4)cc3[C@@H]21,6.2%
4,CC(=O)OCC(=O)[C@@]1(OC(C)=O)[C@@H](C)C[C@H]2[C@@H]3C[C@H](F)C4=CC(=O)C=C[C@]4(C)[C@@]3(F)[C@@H](O)C[C@@]21C,11.6%
5,Cc1cc2c(c(=O)n1Cc1cccnc1)C(c1cccs1)C(C#N)=C(N)O2 (stereo unspecified),-4.37%
6,CC1Cc2nc(SCC(=O)N3CCOCC3)n(-c3ccccc3)c(=O)c2S1 (stereo unspecified),-5.73%
7,CC1CCCN(c2ccc(C(=O)Nc3cccnc3)cc2[N+](=O)[O-])C1 (stereo unspecified),-22.5%
8,N#C[C@H]1[C@@H](c2ccccc2)[C@@H](CO)N1C(=O)Nc1cccc(F)c1,20%
9,CCN(CC)c1ccc2cc(C(=O)c3cccs3)c(=O)oc2c1,6.31%
10,O=C(C[C@H]1C[C@@H]2c3cc(NC(=O)c4cccnc4)ccc3O[C@@H]2[C@@H](CO)O1)NCC(F)(F)F,5.96%
11,C[C@H](CO)N1C[C@H](C)[C@@H](CN(C)Cc2ccc3c(c2)OCO3)Oc2ccc(NC(=O)Cn3cnnn3)cc2CC1=O,17% [at 12 µM]
12,O=C(Nc1cccnc1)C1CCN(S(=O)(=O)c2ccc(Cl)cc2)CC1,-11.1%
13,O=C(Nc1ccc2snnc2c1)N1CCOCC1,8.81%
14,COc1ccc(CCN(C)c2ccc(C(N)=O)cc2[N+](=O)[O-])cc1OC,-15.1%
15,CCC(Sc1nc2ccsc2c(=O)n1Cc1ccc(C(=O)O)cc1)C(=O)Nc1cccc(OC)c1 (stereo unspecified),60%
16,O=C(NCc1ccco1)c1ccc(-c2ccc3nccn3c2)cc1,-4.89%
17,CCOC(=O)c1ccc2c(c1)nc(SCc1cn3ccsc3n1)n2CC,1.73%
18,Cn1c(=O)c2c(nc(OCc3cccnc3)n2Cc2ccccc2)n(C)c1=O,0.309%

row,SMILES,"activity change, negative = cytotoxicity"
1,COc1ccc(-c2ccc3c(c2)C2CC3CCN2)cc1 (stereo unspecified),-17.7%
2,COc1ccc(C(=O)Nc2cccnc2)cc1OC,-16.8%
3,CC(Oc1ccc2ccc(=O)oc2c1)C(=O)N1CCOCC1 (stereo unspecified),-12.7%
4,COc1cccc(NC(=O)CCC2CCN(C(=O)c3ccc(C(C)=O)s3)CC2)c1,11.9%
5,CC(=O)c1ccc(C(=O)N2CCCC(Nc3ccccc3)C2)s1 (stereo unspecified),1.06%
6,O=C(c1ccncc1)N1CC[C@H]2[C@H](CO)Nc3ccc(Br)cc3[C@H]21,19.6% [at 23.5 µM]
7,O=C(c1ccccc1F)N1CC[C@@H]2[C@H]1c1cc(Br)ccc1N[C@@H]2CO,-6.71%
8,Cc1ccc(NC(=O)CSc2nc(=O)n(CCCN3CCOCC3)c3c2CCCC3)cc1F,23.6%
9,CC1(C)CC(=O)C=C(c2ccc3ncccc3c2)C1,-15.8%
10,CCC(=O)N1CC[C@@H]2[C@H]1c1cc(-c3cccc(F)c3)ccc1N(C)[C@@H]2CO,5.37% [at 23.5 µM]
11,C=CCn1c(COc2ccccc2F)nnc1SCCN1C(=O)c2ccccc2C1=O,12.7%
12,C=CCn1c(SCc2c(C(=O)OC)sc(N)c2C(=O)OC)nnc1-c1ccc(Br)cc1,-6.79%
13,COc1cccc(NC(=O)N2C[C@H](O)COC[C@@H]3O[C@@H](CC(=O)N(C)C)CC[C@H]32)c1,18.8%
14,CCNC(=O)[C@H]1[C@H](CO)[C@H]2Cn3c(ccc(-c4ccccc4)c3=O)[C@H]2N1C(=O)Cc1cccnc1,18.2%
15,COC(=O)C[C@@H]1C[C@@H]2c3cc(NC(=O)c4cccnc4)ccc3O[C@@H]2[C@@H](CO)O1,0.951%
16,COC(=O)C1CCN(C(c2ccc(OC)c(OC)c2)c2sc3nc(C)nn3c2O)CC1 (stereo unspecified),35.7%
17,Cc1cccc(-c2ccc3c(c2)C2CC3CCN2)c1 (stereo unspecified),-24.5%
18,COCC(=O)N1CC[C@@H]2[C@@H](CO)N(C)c3ccc(-c4ccc(F)cc4)cc3[C@@H]21,12.1%
